Hit rate of the full screen: of about 6,200 compounds, about 2,900 (47%) were called active. No stated cut-off is given here; in the data, active means inhibition above about 50%; inactive means the rest. So high a share suggests a set chosen from earlier hits. This is one part of the list.

The assay can be described thus: Mycobacterium tuberculosis growth inhibition, primary screen (AID 1259343). The conditions noted are these: inhibition: at 10 µM, stronger effect = higher value; outcome: 10 uM.
For the molecule `Cc1nn2c(nc(NC3CCCC3)c3ccccc32)c1Cl`, the inhibition (in general, the drop in the measured response relative to a control, in per cent) is 13.2% (inactive).
The result for `COc1ccc(OCCCCOc2ccc(Br)cc2)cc1` reads 81.2% (active); that for `c1ccc2c(c1)oc1c(NC3CCCCC3)ncnc12`, -31.2% (inactive); that for `Cc1ccc(-c2csc(N)n2)cc1`, 101% (active).
Then `CC(=O)c1cccc(CN2CCC(C(=O)Nc3ccc(Oc4ccccc4F)cc3)CC2)c1`, with “inactive”; and `O=C(O)C1Nc2ccc(Br)cc2C2C=CCC12` (configuration not stated), with 84.2% (active); and `S=C(NCC1CCCO1)N1CCc2ccccc2C1` (configuration not stated), with 19.9% (inactive).
The result for `CCCC(CCC)=NNc1ncnc2sc(C)c(C)c12` reads 96.3% (active).
With `Cc1cc(=O)[nH]c(NN=Cc2c3ccccc3cc3ccccc23)n1`, the inhibition is 49.1% (inactive).
Consider `Brc1cc(CNC2C3CCCC2CN(C2CC2)C3)cs1` (configuration not stated), for which the inhibition was 23.7% (inactive).
The result for `CC(C)c1nc(CCNC(=O)C2CC2c2cccc(O)c2)cs1` (configuration not stated) reads 39.2% (inactive); that for `COC(=O)c1c(NC(=O)c2ccccc2Br)sc(C)c1C`, 88.2% (active).
The result for `CC1CCc2nc(C(C#N)=Cc3cccs3)sc2C1` (configuration not stated) reads -38.8% (inactive); that for `Cc1cc2cc(NC(=O)c3ccc(CN4CC[C@H](O)C4)cc3)ccc2o1`, 91.8% (active); that for `COc1ccc(OCc2nc(C#N)c(N3CCCC3)o2)cc1`, -23.3% (inactive).
Then `CCc1cccc(NC(=O)Cn2nc3ccc(SC(C)C)nn3c2=O)c1`, with 77.8% (active); and `CC(C)c1nc(Cn2ccnc2-c2ccc(C3CCCCO3)s2)no1` (configuration not stated), with -7.76% (inactive); and `CC(C)c1ccc(C(N)=S)cc1`, with 99.7% (active).
For the molecule `Cc1ccc(OCc2ccc(C(F)(F)F)cc2)c(CO)n1`, the inhibition is 59.9% (active).
On to `Cc1ccc(C(=O)N2CCCC(CCc3ccc(F)c(F)c3)C2)cc1O` (configuration not stated), for which the inhibition was 7.31% (inactive).
The result for `COc1ccc(C=C2N=C(c3cccc(F)c3)OC2=O)cc1` reads 3.76% (inactive).
As for `COc1ccc(C(=O)Nc2cc(C3CC3)nn2-c2nc(C)c(C)c(=O)[nH]2)c(OC)c1`, the inhibition is 90% (active).
Then `CN(C(=O)Nc1nc2ccc(F)cc2s1)C1CCCc2ccccc21` (configuration not stated), with 74.2% (active).
Consider `COC(=O)c1ccc(N2CN=C(c3ccc(C)cc3)NC2=S)cc1`, for which the inhibition is 87.5% (active).
Consider `Cc1ccccc1C1(O)CCN(C(=O)CCC2CCCC2)C1` (configuration not stated), for which the inhibition is 68% (active).
Then `C=CCOc1ccc(C2c3c(oc4ccc(C)cc4c3=O)C(=O)N2c2nccs2)cc1` (configuration not stated), with -15.9% (inactive).
The result for `Oc1ccccc1OCc1nc2ccccc2s1` reads 54.7% (active); that for `Fc1ccccc1OCC1CCCN(Cc2nc(-c3cccs3)no2)C1` (configuration not stated), 47% (inactive).
Then `Cc1cc(=O)[nH]c(-n2nc(C)cc2NC(=O)c2ccc(C(F)(F)F)cc2)n1`, with 98.6% (active).
Consider `Brc1cc(CNc2cccnc2N2CCCC2)cs1`, for which the inhibition was 21.1% (inactive).
The result for `CCCc1cc(=O)[nH]c(-n2nc(C)cc2NC(=O)CC(c2ccccc2)c2ccccc2)n1` reads 101% (active); that for `COc1ccc(-c2[nH]ncc2CNC(=O)CC2COCCN2)cc1` (configuration not stated), -11.1% (inactive); that for `Cc1cccc(CN(C)C)c1OC(=O)N(C)C`, 3.93% (inactive).
Then `CCCc1cc(=O)[nH]c(-n2nc(C)cc2N)n1`, with 101% (active); and `Cc1c(C#N)c2nc3ccccc3n2c(=O)/c1=C/Nc1ccc(F)cc1`, with -33.8% (inactive).
With `CC(NC(=O)C=Cc1cccs1)C1CC2CCC1C2` (configuration not stated), the inhibition was 36.7% (inactive).
Then `Fc1ccc(COc2ccc(-c3nnco3)cc2)c(Cl)c1`, with 55.8% (active); and `COc1ccc(CSc2nnc(SCC(=O)N3CCCCCC3)s2)cc1`, with 26.9% (inactive).
For the molecule `CCOC(=O)c1c(C)[nH]c(N=Nc2ccc3c(c2)OCO3)c1C`, the inhibition was 104% (active).
The result for `O=C(Nc1ccc(Cl)c(Cl)c1)c1occc1COc1ccccc1` reads 32.6% (inactive); that for `Brc1ccc(CSc2nnc(-c3ccc4c(c3)OCO4)o2)cc1`, 59.2% (active).
The result for `CNC(=O)COc1ccc(-c2ccccc2Cl)cc1` reads 72.2% (active).
Regarding `Cc1cc(=O)[nH]c(-n2nc(C3CC3)cc2NC(=O)c2ccccc2C(F)(F)F)n1`, the inhibition was 99.9% (active).
Take `CCc1ccc(-c2csc(N)n2)s1`: the inhibition is 76.7% (active).
Regarding `CC(=O)c1ccc(C(=O)Nc2sc3c(c2-c2nc4ccccc4s2)CCN(C)C3)cc1`, the inhibition was 83.8% (active).
Then `CC(=O)c1cccc(CN2CCC(C(=O)Nc3ccc(Oc4cccnc4)cc3)CC2)c1`, with “inactive”; and `COc1ccc(CC(=O)N2CCC(c3nc(-c4ccc(F)c(F)c4)no3)CC2)cc1`, with 51.3% (active); and `CC(NS(=O)(=O)Cc1cccc(C(F)(F)F)c1)c1cccc(Br)c1` (configuration not stated), with 25.3% (inactive).
Take `O=C(Nc1ccnn1C1CCCCC1)c1c(O)cc(F)cc1F`: the inhibition is 29.4% (inactive).
On to `CC(C)=CCCC(C)=CC=NNc1ccc([N+](=O)[O-])cc1`, for which the inhibition was 62% (active).
As to `Cc1cc(/C=N\O)c(C)n1-c1ccc(-c2ccccc2)cc1`, the inhibition is 79.1% (active).
Then `COc1ccc(-c2noc(CSc3nnnn3C3CCCC3)n2)cc1`, with 41% (inactive); and `c1ccc(CCCc2nnnn2CC2CCOC2)cc1` (configuration not stated), with 65.2% (active).
As for `COc1ccc(C2=NOC(CNCc3cccc(C(F)(F)F)c3)C2)cc1` (configuration not stated), the inhibition was 43.6% (inactive).
The result for `O=C(O)c1c[nH]c2c(Cl)c(Cl)ccc2c1=O` reads 81.6% (active); that for `O=C(NCCC1CC2CCC1C2)c1ccc(N2CCOCC2)nc1` (configuration not stated), 5.89% (inactive).
The result for `N#CCc1cccc(C(=O)Nc2cc(F)cc(N3CCCC3)c2)c1` reads 84.4% (active).
`CSc1nc(NCC(C)C)c2cnn(CCNC(=O)CC(C)C)c2n1`: the inhibition was -2.36% (inactive).
Take `CCn1c(SCC(=O)c2cc(C)ccc2C)nnc1-c1ccco1`: the inhibition was 52.6% (active).
Then `COCCCC1CCN(Cc2nc(Cc3ccccc3Cl)no2)CC1`, with 29.1% (inactive); and `O=C(NCC(F)(F)F)c1cc(-c2ccc(Cl)cc2)n[nH]1`, with 72.2% (active).
On to `CNC(=S)Nc1ccc(Oc2ccc(NC(=S)NC)cc2)cc1`, for which the inhibition was 79.6% (active).
The result for `Fc1ccccc1-c1nc(-c2ccc(Br)o2)no1` reads 28.8% (inactive).
For the molecule `Cc1nc2nc(CC(=O)N3CCOCC3)nn2c(C)c1Cl`, the inhibition is 52.5% (active).
Then `COc1cccc(-c2ccccc2NC(=O)C2CCN(CC(C)c3ccccc3)CC2)c1` (configuration not stated), with 74.2% (active).
Then `Cc1[nH]c(=S)sc1CC(=O)Nc1cccc(OCc2ccc(F)cc2)c1`, with 38.9% (inactive).
As to `O=[N+]([O-])c1ccc(Cl)cc1NN=C1C2CC3CC1CC(O)(C3)C2`, the inhibition is 47.3% (inactive).
For the molecule `COC(=O)c1ccc(CN(Cc2sccc2C)C2CC2)o1`, the inhibition was 98.5% (active).
The result for `Nc1ccc(F)cc1-c1nc(CCOc2ccccc2)no1` reads 74.1% (active); that for `COc1ccc(C=C2SC(=S)NC2=O)cc1F`, 86.7% (active).
The result for `O=c1oc2ccccc2c(O)c1C(c1cncs1)c1c(O)c2ccccc2oc1=O` reads -17.6% (inactive); that for `Fc1ccc(Cc2nc(CSc3c(F)c(F)cc(F)c3F)cs2)c(Cl)c1`, 50.2% (active).
Consider `C=C(C)CN=c1scc(-c2ccco2)n1N=Cc1ccc(O)cc1O`, for which the inhibition was 89.4% (active).
`COC(=O)c1ccc(NC(=O)Cc2cc(-c3cc4ccccc4o3)on2)cc1`: the inhibition is 84% (active).
The result for `CC(=NNC(=O)c1cc(C)oc1C)c1ccc2c(c1)Nc1ccccc1S2` reads 47.6% (inactive).
Then `CCc1c(C)nc(-n2nc(C)cc2NC(=O)c2ccccc2C)[nH]c1=O`, with 12.6% (inactive).
On to `CC(Cc1ccccc1F)NCc1noc(-c2ccc3c(c2)OCO3)n1` (configuration not stated), for which the inhibition was 59.5% (active).
Then `O=S(=O)(Nc1ccc(OC(F)F)c(Cl)c1)c1ccc(F)c(Cl)c1`, with -3.78% (inactive); and `Cc1ccccc1CCNC(=O)Cn1c(-c2cccs2)n[nH]c1=S`, with 1.7% (inactive).
Then `CCc1ccc(CNC(=O)c2ccc(Cl)s2)s1`, with 45% (inactive).
`O=C(Cc1cccc(F)c1)NCc1ccc(Cl)s1`: the inhibition was 64.5% (active).
The result for `Cn1c(=O)oc2cc(NC(=O)C3CCCC(C(F)(F)F)C3)ccc21` (configuration not stated) reads -34.1% (inactive); that for `NC(=O)C1CCN(c2ccc(S(=O)(=O)C(F)(F)F)cc2)C1` (configuration not stated), -74.6% (inactive).
In the case of `Cc1[nH]ccc2c1[nH]c1cc(=O)ccc12`, the inhibition is 90.6% (active).
The result for `CC(=O)Oc1ccc2c(=O)c(Oc3ccc(F)cc3)c(C(F)(F)F)oc2c1` reads 18.9% (inactive); that for `O=C(O)c1cc2c(ccc3cc(Br)ccc32)oc1=O`, 47.8% (inactive).
Then `CC1Cc2cc(-c3cc(CC(=O)NCCC4=CCCCC4)no3)ccc2O1` (configuration not stated), with 73.2% (active).
In the case of `Nc1cccc2c(Oc3ccc([N+](=O)[O-])cc3)cccc12`, the inhibition is 68.4% (active).
With `O=C(CCl)N1CCC(Cc2ccccc2)CC1`, the inhibition is -0.35% (inactive).
Then `C=CCN=c1scc(-c2ccc(Cl)cc2)n1N=Cc1cccnc1`, with 9.02% (inactive).
Then `COc1ccc(OCC(=O)Nc2cc(-c3cccs3)nn2-c2nc(C)cc(=O)[nH]2)cc1`, with 99.1% (active); and `Cc1ccc(C)c(-n2nnnc2SCCCC(=O)c2cccs2)c1`, with -43% (inactive).
The result for `COc1ccc(C2N=C(c3ccccc3C)NO2)cc1O` (configuration not stated) reads “inactive”; that for `O=C(NCc1ccc2c(c1)OCO2)c1cccs1`, 52.8% (active).
Consider `CC(Sc1nnc(-c2ccc(Br)cc2)o1)C(N)=O` (configuration not stated), for which the inhibition was 86% (active).
Then `CC1=NOC(Cc2ccccc2)C(=O)N1Cc1ccc(C)cc1` (configuration not stated), with 30.2% (inactive).
Then `Cc1ccc(F)cc1Oc1ccc2c(C3CC3)noc2n1`, with 46.9% (inactive); and `CC(C)(C)c1cc2nc(C(=O)O)cc(-c3ccc(Cl)cc3)n2n1`, with 83.5% (active).
In the case of `CCCc1cnc(-c2ccc(C)c3ncccc23)nc1`, the inhibition was 8.84% (inactive).
The result for `C=CS(=O)(=O)Oc1ccccc1` reads 78.9% (active); that for `CCOc1ccc(N=C(Nc2ccc(OCC)cc2)SC)cc1`, -1.39% (inactive); that for `Cc1ccc(-c2n[nH]c(=S)n2N=Cc2ccccc2)cc1`, 55.7% (active).

The record behind these values is PubChem BioAssay AID1259343 (VanderVen Lab, College of Veterinary Medicine, Cornell …, 2017).
